Records with an inconclusive call do not appear. Calls of active or inactive are those of the source. Calls come from the whole dose curve; as a rule, active = well fitted activation curve with a large enough effect; inconclusive = small, poorly fitted or top-dose-only effect; inactive = flat fitted curve, though single readings scatter. Peptide text beside a SMILES is read from it. * marks the point of attachment. Hexanoyl = CCCCCC(=O)*

This experiment is described as follows: qHTS for Hypoxia signaling pathway (HIF-1) agonists against the NCATS CANVASS Library (AID 1347375). Note: 0% is about no effect. Conditions: HRE-bla ME-180 cells, HIF-1 beta-lactamase reporter, 17 h; series mostly up to 38.3 µM; activation: at the top concentration. The source says:
Natural products and their derivatives continue to be wellsprings of nascent therapeutic potential. However, many laboratories have limited resources for biological evaluation, leaving their previously isolated or synthesized compounds largely or completely untested. To address this issue, the Canvass library of natural products was assembled (https://tripod.nih.gov/canvass), in collaboration with academic and industry researchers, for quantitative high-throughput screening (qHTS) across a diverse set of cell-based and biochemical assays. The pure (>85% purity by liquid chromatography/mass spectrometry [LC/MS]) Canvass library of 346 natural products were submitted by 45 academic laboratories and companies around the world. We collected pure natural products to circumvent deconvolution and structure elucidation due to time and resource limitations. The library was formatted into 1536-well plates and evaluated in 50 qHTS (in an 11-pnt concentration series) bioassays with broad scope of disease-relevant mechanisms. The resulting data set from 50 different assays was then systematically analyzed to identify overall trends and specific natural products with interesting biological activities. Reported herein are the results of each individual qHTS and their corresponding assay protocol. During hypoxic conditions, the cellular responses are regulated in large part through the activation of the heterodimeric transcription factor called hypoxia-inducible factor-1 (HIF-1). The assay used is a beta-lactamase reporter gene under control of the hypoxia responsive element (HRE) that has been stably integrated into ME-180 cells. This assay identifies inducers of the HIF-1-signaling pathway. The cytotoxicity of the compound library against HRE-bla ME-180 cell line was tested in parallel by measuring cell viability using CellTiter-Glo assay (Promega, Madison, WI) in the same assay wells. The compounds were also tested for auto fluorescence that may interfere with the biological target readout resulting in potential false positives and/or negatives. National Center for Advancing Translational Sciences (NCATS), Rockville, MD National Institute of Health (NIH), Bethesda, Maryland
HIF-1 agonist assay protocol: HRE-bla ME-180 cells were dispensed at 2,000 cells per well in 6 uL of assay medium containing 0.5% dialyzed FBS into black wall/clear-bottom 1536-well plates using a Multidrop Combi (Thermo Scientific, Waltham, MA) dispenser. After the assay plates were incubated at 37C and 5% CO2 for 5 hrs, 23 nL of compounds dissolved in DMSO, positive controls or DMSO only was transferred to each well of the assay plate using a Pintool station (Kalypsys, San Diego, CA). The assay plates were incubated at 37C and 5% CO2 for 17 hrs. One uL of LiveBLAzerTM B/G FRET substrate (CCF4-AM) (Life Technologies) was added to each well using a Flying Reagent Dispenser (Aurora Discovery, San Diego, CA). After 2 hr incubation at room temperature, fluorescence intensity (405 nm excitation, 460 nm and 530 nm emissions) was measured using an Envision plate reader (PerkinElmer, Shelton, CT). To assess cell viability (and for data normalization), 4uL of CellTiter-Glo (Promega) was added to the assay plate using the BioRAPTR dispenser and incubated at room temperature for 30 min. Luminescence signal was obtained using the ViewLux microplate reader (PerkinElmer) using a clear emission mirror, and a 15 sec exposure time, 1x binning settings.
Background: In qHTS, concentration-response curves come from the screen itself.
Take `CN1CCc2cc3c(c4c2C1(C)C(=O)c1cc(O)ccc1-4)OCO3` (stereo not given): the “activation” value was 2.04% (inactive).

As to `C[C@@]12CCC[C@@](C)(C(=O)O)[C@H]1C[C@@H](O)[C@@]13C[C@@H](CC[C@@H]21)[C@](C)(O)C3`, the “activation” value was 2.77% (inactive).

For `COC12OC1(C13OC1(OC)C(=O)c1cc4cc(C)oc(=O)c4c(O)c1C3O)C(O)c1c(cc3cc(C)oc(=O)c3c1O)C2=O` (stereo not given), the “activation” value is 11.4% (inactive).

Take `C[C@H]1CCC2(OC1)O[C@H]1C[C@H]3[C@@H]4CC(=O)[C@]5(O)C[C@H](O)CC[C@@]5(C)[C@H]4CC[C@@]3(C)[C@H]1[C@H]2C` (stereo not given in full): the “activation” value is -1.21% (inactive).

For `COC1C(C)OC(OCC23C[C@@H]4[C@H](C)CC[C@H]4C4(C=O)CC2C=C(C(C)C)C34C(=O)O)[C@@H](O)[C@H]1O` (stereo not given in full), the “activation” value was -2.47% (inactive).

With `C/C=C1/CN2C3CC1C1C=CC(=O)N4c5ccccc5[C@@]3(C[C@@H]2C2=C[C@H]3C5CC6N(CC[C@@]67c6ccccc6N(C2=O)[C@@H]37)C/C5=C/C)[C@H]14` (stereo not given in full), the “activation” value was 6.17% (inactive).

As to `C=C1CC[C@@H](Br)C(C)(C)[C@]12CC=C(C)C(=O)C2`, the “activation” value was -0.909% (inactive).

For the compound `O=C1CC2OCC=C3CN4C5CC3C2[C@@H]2N1c1ccccc1[C@]52C[C@@H]4C1=C[C@H]2C3CC4N(CC[C@@]45c4ccccc4N(C1=O)[C@@H]25)C/C3=C/CO` (stereo not given in full), the “activation” value is 2.66% (inactive).

Turning to `C=CC(CCCCC)C1C(=O)NC(=O)C1C(=O)C1C(/C=C/C)C=CC2CC(C(=O)O)CC(C)C21` (stereo not given), the “activation” value was 1.84% (inactive).

For the compound `CN1CC[C@@]2([C@@]34CCN(C)[C@@H]3Nc3ccccc34)c3ccccc3N[C@@H]12`, the “activation” value was 4.95% (inactive).

As for `CCCCCC(=O)N[C@@H](CC(C)C)C(=O)N[C@H](C=O)CCC(=O)O` (Hexanoyl-Leu-Glu-aldehyde), the “activation” value is 2.17% (inactive).

Regarding `CC(C)[C@]12CC[C@@]3(C)[C@H](C)CC[C@H](O)[C@@]3(CC1)c1cc3c(cc12)[nH]c1ccccc13`, the “activation” value is 8.82% (inactive).

Take `CC1=C2CC[C@]3(C)[C@H](CC=C4[C@@H]5CC(C)(C)CC[C@@H]5C(=O)[C@H](O)[C@]43C)[C@@]2(C)C=C(O)C1=O`: the “activation” value is -0.719% (inactive).

Take `CN1C(=O)C(=O)N2C(=C[C@]3(c4c[nH]c5ccccc45)c4ccccc4N[C@H]23)C1=O`: the “activation” value is 2.28% (inactive).

Regarding `COc1ccc([C@@H]2c3cc4c(cc3C(=O)[C@H](C)C2C)OCO4)cc1OC` (stereo not given in full), the “activation” value is 6.78% (inactive).

Regarding `O=c1cc(-c2ccc(O)cc2)oc2cc(O)c([C@@H]3OC(CO)[C@H](O)[C@@H](O)[C@H]3O)c(O)c12` (stereo not given in full), the “activation” value was 1.31% (inactive).

Take `C/C(=C\[C@H](C)C(=O)/C=C/CC1CC(=O)NC(=O)C1)[C@@H]1OC(=O)CCCC/C=C/[C@H](O)[C@@H](O)[C@@H]1C`: the “activation” value was -0.573% (inactive).

Consider `C[n+]1cc2cc(C(N)=O)[nH]c3c(=N)c(Cl)c(N)c1c23`, for which the “activation” value is 0.962% (inactive).

As to `C=C1C[C@]23C=CC(=O)[C@@](C)(CCCC(C)C(=O)N[C@@H](CO)C(=O)O)[C@@H]2C[C@@H]1CC3` (stereo not given in full), the “activation” value is 2.35% (inactive).

Regarding `CC(C)=CCC/C(C)=C/Cc1cc([C@@H]2CC(=O)c3c(cc(O)c(CC=C(C)C)c3O)O2)ccc1O`, the “activation” value is 7.87% (inactive).

`CCC(=O)N[C@@H](C[C@H](C)C(Cl)(Cl)Cl)C(=O)N1C(=O)C=C(OC)[C@@H]1CC(C)C`: the “activation” value was 2.97% (inactive).

With `COc1ccc([C@@H]2c3cc4c(cc3C[C@H](C)C2C)OCO4)cc1OC` (stereo not given in full), the “activation” value was 4.83% (inactive).

Turning to `O[C@H]1C=C2[C@H]3CN(Cc4cc5c(cc43)OCO5)[C@H]2C[C@@H]1O`, the “activation” value is 1.21% (inactive).

As for `COc1ccc([C@@H]2CC(=O)c3c(cc(O)c(C/C=C(\C)CCC=C(C)C)c3O)O2)cc1`, the activation was 1.16% [at 7.64 µM] (inactive).

Take `Cc1occ2c1C(=O)c1c(cc(O)c(O)c1O)C2=O`: the “activation” value is 16% (inactive).

Take `CC(C)=CCC[C@]1(C)[C@H]2CC(=O)[C@@]3(CO3)[C@@H]1C2`: the “activation” value is -0.957% (inactive).

As for `C/C1=C/[C@@H](C)[C@H](O)[C@@H](O)/C=C/CC/C=C/C(=O)O[C@@H]1[C@H](C)C(=O)CCCC1CC(=O)NC(=O)C1`, the “activation” value was 2.85% (inactive).

`C/C1=C/[C@@H](C)[C@H](O)[C@@H](O)/C=C/CC/C=C/C(=O)O[C@@H]1[C@H](C)C(=O)/C=C/CC1CC(=O)NC(=O)C1`: the “activation” value is -0.405% (inactive).

As for `COc1cc2c(cc1OC)[C@@H](c1ccc3c(c1)OCO3)C(C)[C@@H](C)C2=O` (stereo not given in full), the “activation” value was 12.2% (inactive).

For the compound `C/C=C(/CO)C(=O)O[C@@H]1[C@H](O)[C@@H](C(=O)OC)O[C@@H]2C[C@H]3OC(n4cnc5c(N)ncnc54)[C@H](OC)[C@H]3O[C@@]12O` (stereo not given in full), the “activation” value was 2.72% (inactive).

Consider `C/C(=C\CC[C@@H](C)[C@H]1CC[C@]2(C)C3=CCC4C(C)(C)[C@@H](O)C[C@@H](O)[C@]4(C)C3[C@H](O)C[C@@]12C)CO` (stereo not given in full), for which the “activation” value was -2.27% (inactive).

Regarding `O=c1cc(-c2ccc(O)c(O)c2)oc2cc(O[C@@H]3O[C@H](CO)[C@@H](O)[C@H](O)[C@H]3O)cc(O)c12`, the “activation” value was 0.209% (inactive).

As for `C=CC(CCCCC)C1C(=O)NC(=O)C1C(=O)C1C2C(C)CC(C(=O)O)CC2CC1(O)C(=O)/C=C/C` (stereo not given), the “activation” value was 6.98% (inactive).

For `C[C@@]12CCC[C@@](C)(C(=O)OP(=O)(O)OC[C@H]3O[C@@H](n4cnc5c(N)ncnc54)[C@H](O)[C@@H]3O)[C@H]1C[C@@H](O)[C@@]13C[C@@H](CC[C@@H]21)[C@](C)(O)C3`, the “activation” value is 0.872% (inactive).

Consider `CC(=O)c1c(C)cc2c(c1O)C(=O)c1c(O)cc(O)cc1C2=O`, for which the “activation” value was -0.795% (inactive).

As to `CCC(C)=C1OC(=O)[C@H](C)[C@H](O)[C@H](Cc2cccnc2)NC(=O)C(NC(=O)c2ncccc2O)C(C)OC1=O` (stereo not given in full), the “activation” value was 1.63% (inactive).

On to `COC(=O)c1cc2cc3c(c(O)c2c(=O)o1)OC1(CC3)CC2=C(O1)C(=O)c1c(O)c(OC)cc(OC)c1C2=O` (stereo not given), for which the “activation” value is 6.21% (inactive).

In the case of `C[C@H](CCC(O)C(C)(O)CO)[C@@]1(O)CC[C@@]2(C)C3=C(CC[C@@]21C)[C@@]1(C)CCC(OC(=O)CCC(=O)O)C(C)(C)[C@@H]1CC3` (stereo not given in full), the “activation” value is -1.14% (inactive).

For the compound `COc1cc([C@@H]2c3cc4c(cc3C[C@@]3(O[C@@H]5O[C@H](CO)[C@@H](O)[C@H](O)[C@H]5O)COC(=O)[C@H]23)OCO4)cc(OC)c1OC`, the “activation” value was 1.87% (inactive).

As for `C[C@]12CCC[C@](C)(C(=O)O)[C@@H]1CC[C@@]1(C)c3cocc3CC[C@H]21`, the “activation” value is -1.65% (inactive).

The record behind these values is PubChem BioAssay (NCATS).
